PREPL inh = inhibits the human prolyl oligopeptidase-like enzyme; recombinant PREPL, fluorescence polarization activity-based probe; Q4J6C6; AID 2751; inhibition, % at 5.96 µM; hit rate 0.68% among 320,000; in the data active means inhibition above about 43%
Rpn11 block = Rpn11 (human) deubiquitinase inhibition. human 26S proteasome, Ub4-pepOG fluorescence polarization; 20S core pre-blocked with epoxomicin. O00487. inhibition, % at 20 µM. hit rate 0.59% among 360,000;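 active means inhibition at 20 µM, scaled to each plate's controls, above about 33%, limit read from the data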
Target sequence (O00487 whole entry, looked up): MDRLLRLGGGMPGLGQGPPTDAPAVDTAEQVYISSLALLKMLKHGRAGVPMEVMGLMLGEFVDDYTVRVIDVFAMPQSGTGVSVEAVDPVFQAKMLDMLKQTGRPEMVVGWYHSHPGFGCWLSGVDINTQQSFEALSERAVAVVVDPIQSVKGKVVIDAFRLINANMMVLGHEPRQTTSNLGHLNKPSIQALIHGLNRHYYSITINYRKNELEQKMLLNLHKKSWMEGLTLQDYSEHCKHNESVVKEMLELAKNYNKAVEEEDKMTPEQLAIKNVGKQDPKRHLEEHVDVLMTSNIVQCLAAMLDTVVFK
NadD block = blocks S. aureus nicotinate mononucleotide adenylyltransferase; inhibition, % at 20 µM; AID 602399; purified NadD enzyme, colorimetric absorbance read-out; hit rate 0.78% among 360,000; in the data active means inhibition above about 26%
PP1 inh = counter-screen for PP5 inhibitors: inhibitors of human PP1-alpha; purified PP1alpha, OMFP fluorescence; inhibition, % at 6.7 µM; hit rate 0.9% among 320,000;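 active means inhibition above the mean inhibition of all tested compounds plus 3 SD, computed separately for each screening campaign, cut at about 15% in these data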
Target sequence (P62136 whole entry, looked up): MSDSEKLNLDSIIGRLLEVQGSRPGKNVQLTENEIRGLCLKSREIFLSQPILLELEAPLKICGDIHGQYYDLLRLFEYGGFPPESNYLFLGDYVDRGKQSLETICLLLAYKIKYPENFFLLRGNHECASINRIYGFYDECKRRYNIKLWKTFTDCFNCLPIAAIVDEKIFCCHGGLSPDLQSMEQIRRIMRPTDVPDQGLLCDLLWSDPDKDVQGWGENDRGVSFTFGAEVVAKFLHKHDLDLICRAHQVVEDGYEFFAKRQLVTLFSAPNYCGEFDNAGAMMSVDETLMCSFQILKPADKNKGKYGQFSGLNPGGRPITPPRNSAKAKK
PP5 primary = PP5 (human) phosphatase inhibition; P53041; purified PP5c, OMFP substrate fluorescence; inhibition, % at 6.7 µM; hit rate 0.18% among 320,000;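 active means inhibition above the campaign's mean inhibition across all tested compounds plus 3 SD, cut at about 9.5% in these data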
Of the large screens only hits and unclear results are named; the others gave an inactive call. Compounds with a hit are over-represented: about 2.4% of the library has one in this group of screens.

Oc1ccc(/C=N/Nc2ncnc3c2ncn3Cc2ccccc2)cc1O	NadD block 39
CC(=O)c1ccc2c(c1)C1C=CCC1C(C(=O)O)N2 (centres undefined)	none (no result: PREPL inh, PP1 inh, PP5 primary)
O=C(O)c1cccc(N/N=C/c2sc(N3CCOCC3)nc2-c2ccccc2)c1	none
COC[C@H](NS(=O)(=O)c1ccc(Br)cc1F)[C@@H](O)c1ccccc1	none (no result: PREPL inh, PP1 inh, PP5 primary)
CCOc1ccc(S(=O)(=O)NCC(=O)OCc2nnc(-c3ccccc3)o2)cc1	none
COc1ccc(-c2cc(-c3ccccc3)c(C#N)c(SCC(=O)O)n2)cc1	none
CC1CCN(Cc2c(C(=O)N/N=C/c3cc(Br)ccc3O)nnn2-c2nonc2N)CC1	NadD block 33.4
COc1ccccc1NC(=O)c1cc2cc(Br)ccc2cc1O	NadD block 30
Cc1cccc(NC(=O)CN2C(=O)N/C(=C/c3cc(C)n(C)c3C)C2=O)c1	NadD block 30.3 (no result: PREPL inh, PP1 inh, PP5 primary)
COc1cc(C=Nc2cccc(C)c2)c(O)c([N+](=O)[O-])c1	Rpn11 block 39.0
COc1ccccc1NC(=O)CN1CC(=O)Nc2ccccc21	none
COc1ccc(C(=O)O/N=C(/c2ccccc2)c2ccncc2)cc1	PREPL inh 87
COc1cccc2c1[C@@H]1CN(CCCCn3c(=O)[nH]c4c(sc5ncc(-c6ccccc6)nc54)c3=O)C[C@@H]1CO2	PP1 inh 17.0
Cc1cccc(N2C(=O)C(O)=C(C(=O)c3cccs3)C2c2ccc(Cl)cc2)n1 (centres undefined)	PP1 inh 17
COc1cccc2c(N/N=C/c3ccccc3)cc(C)nc12	none
O=c1cc(-c2ccccc2)[nH]n1-c1ccc([N+](=O)[O-])cc1	PP1 inh 16
Cc1ccc2c(c1)C1C=CCC1C(C(=O)O)N2 (centres undefined)	PP1 inh 20.3 (no result: Rpn11 block, NadD block)
OCc1ccccc1CNCc1ccccc1	none
CC(C)c1ccc(NC2CCCN(C(=O)c3ccnn3C)C2)cc1 (centres undefined)	none
CN(C)c1ccc(C#Cc2ccc3cc(CCO)oc(=O)c3c2)cc1	Rpn11 block 64.0
COCCn1c(COc2cccc(OC)c2)nnc1SCC(=O)NC1CCCC1	none
COc1cccc2c1C(=O)c1c(O)c3c(c(O)c1C2=O)C[C@@](O)(C(=O)CO)C[C@@H]3O[C@H]1C[C@H](N)[C@@H](O)[C@H](C)O1	NadD block 57
CC(=O)OC(C)C1C2=C(C(=O)CC1(C)O)C(=O)c1c(ccc(-c3ccc4c(c3O)C(=O)C3=C(C4=O)C(C(C)OC(C)=O)C(C)(O)CC3=O)c1O)C2=O (centres undefined)	NadD block 45 (no result: PREPL inh, PP1 inh, PP5 primary)
CC1(C)CCCN(C(=O)c2ccc3c(c2NCCO)C(=O)c2ccccc2C3=O)C1	PREPL inh 53
CN1C(=O)/C(=C/c2ccc(C(=O)Nc3ccc(O)cc3C(=O)O)cc2)SC1=S	NadD block 40
O=c1[nH]cnc2c1sc1nc(-c3ccccc3)c3c(c12)CCCC3	none
O=C1c2ccccc2C(=O)c2c1ccc(C(=O)N1CCCCC1)c2NCCO	none
C/C(=N\NC(=O)c1nnn(-c2nonc2N)c1CN1CCc2ccccc21)c1ccccc1O	NadD block 41.5
C=C(C)Cn1c(N2CCN(c3ccc(OC)cc3)CC2)nc2c1c(=O)n(C)c(=O)n2C	none
Nc1nc(-c2ccccn2)nc(N)c1Cc1ccccc1F	none
COc1ccccc1-n1c(SCC(=O)Nc2ccc(C)cc2)nc(O)cc1=O	none
Cc1cc(N2C(=O)C(O)=C(C(=O)c3ccco3)C2c2ccc([N+](=O)[O-])cc2)no1 (centres undefined)	none
O=c1cc(-c2ccccc2Cl)oc2c(NS(=O)(=O)c3cc(Cl)cc(Cl)c3O)ccc(O)c12	PP1 inh 26.8
CC1(C)OCC(COC(=O)Nc2cccnc2)([N+](=O)[O-])CO1	none
O=c1c(N=Nc2ccc(O)cc2)c(-c2ccccc2)[nH]n1-c1ccc([N+](=O)[O-])cc1	NadD block 40
Cc1cccc2c1N(CCCOc1ccccc1)C(=O)C2=O	PP1 inh 17.3
CC1CCN(Cc2c(C(=O)N/N=C/c3cccc(C(F)(F)F)c3)nnn2-c2nonc2N)CC1	PP1 inh 16.2
CCCc1cc(=O)oc2cc(OC(=O)CN3C(=O)NC4(CCCC4)C3=O)ccc12	none
COC(=O)CSc1nc(SC)nc2c1sc1nc(-c3ccco3)c3c(c12)CC(C)(C)OC3	none (no result: PREPL inh, PP1 inh, PP5 primary)
O=C(NC1CCC1)C1CCC(=O)N(Cc2ccc(Cl)cc2)C1 (centres undefined)	none (no result: PREPL inh, PP1 inh, PP5 primary)
CCN(CCCNc1cc2c(c(N)c1S(=O)(=O)O)C(=O)c1ccccc1C2=O)c1ccccc1	NadD block 52 (no result: PREPL inh, PP1 inh, PP5 primary)
O=C(Nc1ccc(NC(=O)c2ccccc2)c2ccccc12)c1ccccc1	none (no result: PREPL inh, PP1 inh, PP5 primary)
COc1ccc(CCNC(=O)c2cc3c(=O)n4ccccc4nc3n(CCCN3CCOCC3)c2=N)cc1OC	none
O=C(CN(c1ccccc1Cl)S(=O)(=O)c1ccccc1)N/N=C/c1ccccc1C(=O)O	none
Cc1cc(C(=O)OCC(=O)NC2CCCCC2C)c2ccccc2n1 (centres undefined)	none (no result: PP1 inh, PP5 primary)
Cc1cc(C(=O)N/N=C(\CCC(=O)O)c2cccs2)c2ccccc2n1	none
CC(C)(C)S(=O)N1Cc2cc(C(=O)O)nc(-c3cccc(-c4cc5ccccc5o4)c3)c2[C@H]1CCO (some centres undefined)	none (no result: PREPL inh, PP1 inh, PP5 primary)
CC1=NN(c2nc(-c3ccc(C)cc3)cs2)C(=O)C1N=Nc1cccc(O)c1 (centres undefined)	NadD block 38
Cc1ccc(S(=O)(=O)N2C[C@]3(O)C[C@@H]4C(=O)N(c5ccccc5)C(=O)[C@@H]4C[C@]3(OC(=O)Nc3cccs3)C2)cc1	none (no result: PREPL inh, PP1 inh, PP5 primary)
CCN(CC(=O)Nc1ccc(NC(C)=O)cc1)CC(=O)Nc1ccc(Cl)c(Cl)c1	none
CCOC(=O)c1c(NC(=O)C2C3C=CC(C3)C2C(=O)O)sc2c1CCC(CC)C2 (centres undefined)	none
Cc1ccc(C)c(OCC(=O)Nc2nonc2NC(=O)COc2cc(C)ccc2C)c1	PP1 inh 17
COc1cc(/C=C/C=C2/CC/C(=C/C=C/c3ccc(O)c(OC)c3)C2=O)ccc1O	NadD block 70.3 (not shown: PREPL inh, Rpn11 block, PP1 inh, PP5 primary)
C=C(C)Cn1c(SCC(=O)N/N=C/c2c(O)ccc3ccccc23)nc2ccccc2c1=O	NadD block 35
COc1ccc(Cc2nnc(Nc3ccc(Cl)cc3)[nH]c2=O)cc1	PP1 inh 17.5
CCOC(=O)c1c(C)[nH]c(C)c1C(=O)COC(=O)/C=C/c1cccc(F)c1	none
CCOc1ccc(Nc2oc(-c3ccccc3Cl)nc2C#N)cc1	PP1 inh 17.2 (no result: Rpn11 block, NadD block)
CCOC(=O)CCCN1CC(O)=C(c2nc(-c3ccc(Cl)cc3)cs2)C1=N	PP1 inh 16.8
CN1CCN(Cn2cc(/C=C/C(=O)c3ccccc3)c3ccccc32)CC1	none
O=C(N/N=C/c1ccc(Cl)cc1)c1cc(-c2cccnc2)nc2ccccc12	PP1 inh 17
CC(=O)c1ccc(NC(=O)COC(=O)CCN2C(=O)c3cccc([N+](=O)[O-])c3C2=O)cc1	none
CCOc1ccc(CCN2C(=O)C(=O)N([C@@H](CC(C)C)CN3CCC[C@@H]3CN3C(=O)C(=O)NC[C@@H]3Cc3ccccc3)C[C@@H]2CC(C)C)cc1	none (no result: PREPL inh, PP1 inh, PP5 primary)
Cc1cccc(NC(=O)CN2C(=O)S/C(=C\c3cc(C)n(C)c3C)C2=O)c1	PP1 inh 16.3
CCCCN(C)CC(O)Cn1cc(/C=C/C(=O)c2ccc(C)cc2)c2ccccc21 (centres undefined)	PREPL inh 45, Rpn11 block 46

High-throughput results as filed in PubChem BioAssay.
